The source of these data is PubChem BioAssay AID778 (Sanford-Burnham Center for Chemical Genomics, 2007).

Out of some 96,000 compounds screened, about 20,000 (21%) were called active. The list is a sample of the results. Unmarked numbers belong to inactive results.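 Rule for the calls: active = CYP2C19 inhibition above a set limit at 5 µM in the primary screen (cut at about 50% in these data); inactive = the rest.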

In the experiment the target is Cytochrome P450 2C19 (Homo sapiens) (UniProt P33261). Nature of the experiment: blockers of cytochrome P450 2C19 activity – biochemical, luminescence, ADME assay, primary screen (AID 778).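 Note: plate controls were negative control wells for no effect and 2.5 mM tranylcypromine positive control for full effect.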 Conditions: CYP2C19 Supersomes, luciferin-H EGE luminescence, 30 min; at 5 µM; stronger effect = higher value.
Cytochrome P450 2C19 (Homo sapiens), sequence (P33261 whole entry, looked up): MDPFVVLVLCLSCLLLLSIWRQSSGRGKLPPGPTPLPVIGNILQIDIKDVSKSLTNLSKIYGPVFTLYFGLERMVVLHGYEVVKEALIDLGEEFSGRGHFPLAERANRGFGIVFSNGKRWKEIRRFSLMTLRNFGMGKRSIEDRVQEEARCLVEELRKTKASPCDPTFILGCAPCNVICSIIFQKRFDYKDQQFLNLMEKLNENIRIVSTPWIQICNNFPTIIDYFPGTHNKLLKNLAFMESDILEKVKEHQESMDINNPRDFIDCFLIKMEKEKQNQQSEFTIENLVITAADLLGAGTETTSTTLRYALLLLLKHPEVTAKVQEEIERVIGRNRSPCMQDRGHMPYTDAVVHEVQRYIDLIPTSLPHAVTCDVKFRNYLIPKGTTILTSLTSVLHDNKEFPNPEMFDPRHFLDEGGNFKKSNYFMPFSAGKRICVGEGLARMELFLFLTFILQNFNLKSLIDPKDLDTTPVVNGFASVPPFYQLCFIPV
As a reminder, the inhibition is the relative decrease from the control value, in per cent. For the compound `COc1cccc(Oc2ccc(N)cc2)c1`, the inhibition is 64.1% (active).

As for `CCOC(=O)CN(Cc1ccc(OC)c(OC)c1)S(=O)(=O)c1ccc(OC)cc1`, the inhibition is 81.1% (active).

Turning to `c1ccc(COc2nsnc2N2CCOCC2)cc1`, the inhibition is 98.5% (active).

For `CCOc1nc(NCCN2CCOCC2)nc(Nc2ccc(C)cc2)n1`, the inhibition is 11.1%.

Consider `COC(=O)C1=C(C)Nc2ncnn2C1c1ccco1` (stereo not given), for which the inhibition is -5.4%.

Turning to `COc1ccc(CCNC(=O)c2ccc3c(c2)NC(=O)C(N2CCOCC2)S3)cc1OC` (stereo not given), the inhibition was 43.7%.

In the case of `Cc1sc(NC(=S)NC(=O)c2cccs2)nc1-c1ccc(CC(C)C)cc1`, the inhibition was 4.5%.

For the compound `C=CCn1c(N)c(C(=O)OCC(C)C)c2nc3ccccc3nc21`, the inhibition was 18.5%.

As to `CCS(=O)(=O)n1nc(-c2ccc(OC)cc2)nc1SC`, the inhibition was 46%.

In the case of `CC(=O)Nc1ccc(NC(=O)CN2CCCC(C)C2)c(Cl)c1` (stereo not given), the inhibition is 19.8%.

Consider `CN1C(=O)c2ccc(NC(=O)C3CCCCC3)cc2C1=O`, for which the inhibition was -0.4%.

On to `O=C(COC(=O)c1ccccc1SCC(=O)NC1CCCCC1)NC1CCCCC1`, for which the inhibition is 12.2%.

For the compound `CCOC(=O)CNC(=O)CN1C(=O)CCSc2ccccc21`, the inhibition was 44.3%.

As to `CC1=Nn2c(nnc2-c2ccccc2)SC1`, the inhibition is -2%.

As to `CC(c1ccco1)N(C(=O)Nc1ccccc1)C1CCCCC1` (stereo not given), the inhibition is 76.2% (active).

Regarding `O=C(Cc1ccccc1)n1nc(-c2ccccc2)nc1NCc1ccco1`, the inhibition is 15.9%.

With `Cc1cc(C)nc(N2C(=O)CC(Cc3ccccc3)C2=O)n1` (stereo not given), the inhibition is 15.5%.

On to `COCCN(C(=O)CCC(=O)Nc1ccccn1)C(C(=O)NCCC(C)C)c1ccc(OC)cc1` (stereo not given), for which the inhibition is 42.4%.

Regarding `CCc1ccccc1NC(=O)c1cccs1`, the inhibition was -1%.

For the compound `O=C(NCCCN1CCOCC1)c1cnn2c(-c3ccccc3)cc(-c3ccccc3)nc12`, the inhibition was -3.7%.

With `CCN1CCN(CCCCOc2ccccc2F)CC1`, the inhibition was 2.6%.

Regarding `O=C(Cc1cccs1)N1CCCC(c2nc(-c3ccc(S(=O)(=O)N4CCCC4)cc3)no2)C1` (stereo not given), the inhibition is 7.4%.

For `CCCCCNC(=O)Cc1ccc(OC)cc1`, the inhibition is 92.4% (active).

`COc1ccc(NC(=O)Cn2c(-c3ccc(OC)cc3)cn(-c3ccc(C)cc3)c2=O)cc1`: the inhibition was -4.3%.

`CC(=O)C1C(c2ccc(Cl)cc2)NC(=O)NC1(O)C(F)(F)F` (stereo not given): the inhibition is 39%.

`CC1=CC(C)(C)N(C(=O)CSc2nccn2C)c2cc(C)ccc21`: the inhibition is 82.8% (active).

Turning to `CCOC(=O)CNC(=O)c1nn(-c2cccc(OC)c2)c(=O)c2ccccc12`, the inhibition was 5.3%.

As to `O=[N+]([O-])c1ccc(Oc2ccc(F)cc2Br)c2ccncc12`, the inhibition is 31%.

Take `Cc1nc2ccc(NC(=O)N3CCC(c4ccccc4)C3)cc2nc1C` (stereo not given): the inhibition is 28.5%.

As for `CCS(=O)(=O)c1ccc2c(c1)N(S(=O)(=O)c1ccccc1)CC(C(=O)O)O2` (stereo not given), the inhibition was 0.1%.

For `CNC(=O)Nc1cc(C(C)(C)C)no1`, the inhibition was 32.3%.

On to `Cc1c2cnn(-c3ccccc3)c(=O)c2c(C)n1CCCC(=O)N1CCN(C)CC1`, for which the inhibition was -16%.

`O=C(C1CCN(S(=O)(=O)Cc2ccccc2)CC1)N1CCCc2ccccc21`: the inhibition was 61.9% (active).

`CCN(c1ccccc1)S(=O)(=O)c1cccc(C(=O)O)c1`: the inhibition is 3.1%.

As to `C[C@H](NC(=O)OC(C)(C)C)c1nnc(SCC(N)=O)o1`, the inhibition was 49.9%.

Turning to `Cc1ccc(SCC2=NNC(=O)C2)cc1`, the inhibition was 7.6%.

With `O=C(COc1ccccc1)NCc1ccc2c(c1)OCO2`, the inhibition was 69.2% (active).

As to `Cc1ccc(C(=O)NNC(=O)OC(C)(C)C)c(Cl)c1`, the inhibition is 14.6%.

`COc1ccc(S(=O)(=O)N2CCCCC2)cc1Br`: the inhibition was 92% (active).

On to `Cc1nn(-c2ccccc2)c(CC(C)(C)C(=O)O)c1C(=O)O`, for which the inhibition was 7.2%.

As to `Cc1ccc(CNC(=O)COc2ccc(S(=O)(=O)NC(C)C)cc2)cc1`, the inhibition was 38.8%.

Turning to `CC(C)CCn1c(CN(C)Cc2ccccc2)nc2c1c(=O)n(C)c(=O)n2C`, the inhibition was 42.8%.

Consider `Cc1cc(=O)oc2cc(NC(=O)C3CC(=O)N(Cc4ccccc4)C3)ccc12` (stereo not given), for which the inhibition was 52.5% (active).

As to `Cc1ccc(C(=O)Nc2ccccc2C(=O)NC2CCCCC2)cc1S(=O)(=O)N1CCOCC1`, the inhibition was 21.5%.

Regarding `CCCCSc1[nH]c(=O)c(C(=O)OCC)cc1C#N`, the inhibition was 3.8%.

In the case of `CC1CCC2(CC1)NC(=O)N(CC(=O)c1cccn1C)C2=O` (stereo not given), the inhibition is 9.9%.

In the case of `O=C1c2ccccc2NC(c2ccc(-c3cccc(Cl)c3)o2)N1O` (stereo not given), the inhibition is 22.2%.

Regarding `Cc1[nH]n(-c2cccc(Cl)c2)c(=O)c1-c1ccc(Cl)cc1`, the inhibition is -13.5%.

For the compound `COc1ccccc1OCc1nc2ccccc2s1`, the inhibition is 97.6% (active).

Take `Cc1ccccc1CN1CCN(C(=O)c2cccc(F)c2)CC1`: the inhibition is 98.4% (active).

Consider `O=C(CSCc1ccc(Br)cc1)Nc1ccc(S(=O)(=O)N2CCCCCC2)cc1`, for which the inhibition was 27.3%.

Turning to `Cc1ccc(C)c(NC(=O)C2CC(=O)N(C(C)C)C2)c1` (stereo not given), the inhibition was -10.6%.

Regarding `N#Cc1ccc(C(c2nnnn2CCc2ccccc2)N2CCCCCC2)cc1` (stereo not given), the inhibition was 20.5%.

In the case of `O=C(NCCN=C1NS(=O)(=O)c2ccccc21)c1ccc(S(=O)(=O)N2CCOCC2)cc1`, the inhibition is -2%.

Turning to `CN(C)/C=C(\C#N)C(=O)c1cccnc1Oc1cccc(F)c1`, the inhibition is 40.5%.

Consider `COc1cc(-c2nnc(Cn3cc(C(F)(F)F)ccc3=O)o2)cc(OC)c1OC`, for which the inhibition is 8.6%.

On to `COc1cc(C2CC(=O)N3CN(Cc4ccccc4)CSC3=C2C#N)ccc1OCc1ccccc1` (stereo not given), for which the inhibition is 33%.

As for `Cc1nc2nc3c(cn2n1)C(=O)CC(c1ccccc1)C3` (stereo not given), the inhibition is 99.6% (active).

As for `CN1CCN(c2ccc(NC(=O)COc3ccc(Cl)cc3Cl)cc2)CC1`, the inhibition was 17.9%.

Regarding `c1ccc(-c2nnc(SCc3nc4ccccc4[nH]3)o2)cc1`, the inhibition was 95.2% (active).

For the compound `CCOC(=O)C1CCN(C(=O)CSc2cc(=O)n(C)c3ccccc23)CC1`, the inhibition is 2.4%.

In the case of `Cc1cc(Nc2ccccc2)n(CCC#N)n1`, the inhibition is -5.9%.

On to `O=C(Nc1cccc(NC(=O)N2CCN(c3ccccc3)CC2)c1)N1CCN(c2ccccc2)CC1`, for which the inhibition was 72% (active).

In the case of `COc1ccccc1N(CC(=O)N1CCCCC1)S(=O)(=O)c1ccccc1`, the inhibition is 25.2%.

Take `O=C1Nc2c(Br)cc(Br)cc2C1(O)N1CCOCC1` (stereo not given): the inhibition is 41.6%.
